Here are results for 95 compounds from PubChem BioAssay AID868 (SRMLSC, 2007).

Each structure is given as a SMILES string. In all, about 190,000 compounds went through this assay and about 3,500 (1.8%) were called active. The full list was thinned out, with actives kept by preference. Unmarked numbers belong to inactive results.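 How the source made its calls: active means inhibition above a set limit, 3 SD over mean compound inhibition (cut at about 8.4% in these data); inactive means the rest.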

A short description of the assay: inhibitors of the yeast RAM network, primary screen, dse1pr::URA3 reporter, 5-FOA selection (AID 868).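 Further: 0% = DMSO-only wells with no growth and 100% = 10 µM 1-NA-PP1 full growth; inhibition rescues growth on 5-FOA so higher OD means more RAM inhibition.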 The settings on record: S. cerevisiae dse1pr::URA3 reporter, 5-FOA growth OD615, 2 d; at 50 µM; stronger effect = higher value; analog-sensitive cbk1-as2 kinase mutant strain.
Consider `O=C(N/N=C/c1ccc([N+](=O)[O-])cc1)C(=O)N1CCCC1`, for which the inhibition – broadly, the relative decrease from the control value, in per cent – was 1.52%. Then `C=CCOCCN(C)C1=NS(=O)(=O)c2ccccc21`, with 2.38%; and `Cc1ccc2[nH]c(=O)c(CN(CC3COCCO3)C(=O)Nc3ccccc3C)cc2c1` (stereo not given), with 0.63%.

As to `Cc1[nH][nH]c(=O)c1N=Nc1ccccc1`, the inhibition is 2.99%. As for `O=C(COC(=O)c1n[nH]c2ccccc12)NCc1ccccc1`, the inhibition is 8.45% (active). As for `O=[N+]([O-])c1cc(S(=O)(=O)Nc2cccc(Cl)c2)ccc1N=Nc1c(O)[nH]c2ccccc12`, the figure is 7.97%; as for `COc1ccc(NC(=O)COC(=O)CNC(=O)C2CCCCC2)cc1`, 0.13%. Then `O=C(O)C1CC=C(Cl)CC1C(=O)NCc1ccccc1` (stereo not given), with 1.08%; and `Cc1ccc(C(C[N+](=O)[O-])c2c(C)cc3ccccn23)cc1` (stereo not given), with 5.1%. Then `COC(=O)C1=C(C)N(C)C(=S)NC1c1cc(OC)ccc1OC` (stereo not given), with 0.25%; and `CCOc1cc(/C=N/O)ccc1OCc1ccccc1F`, with 0.13%. On to `CCC1CCCCN1C(=O)CSc1nc(C)cc(C)n1` (stereo not given), for which the inhibition was -1.36%. With `O=C(c1ccc(Cl)cc1)c1cnc(Nc2ccccc2)s1`, the inhibition was 3.49%. Regarding `COc1cccc(NC(=S)NC(=O)c2c(Cl)c(C)nn2C)c1`, the inhibition is 8.92% (active). As for `COc1ccc(/C(C)=N/NC(=O)CCC(=O)Nc2ccc(Cl)cc2Cl)c(OC)c1`, the figure is 0.4%; as for `CC(=O)Nc1ccn(Cc2c(F)cccc2Cl)n1`, 0.11%. As for `COC(=O)Cc1csc(/N=C/c2c(O)n(-c3cccc(C(F)(F)F)c3)c(=O)c3ccccc23)n1`, the figure is 8.86% (active); as for `O=C(/C=C/c1ccccc1Cl)Nc1ccc(S(=O)(=O)Nc2ncccn2)cc1`, 5.65%; as for `CCOc1cc(/C=N/O)cc(Br)c1OC`, 0.34%. For `O=c1c2ccccc2c(-c2ccccc2)nn1Cc1ccccc1`, the inhibition was 6.51%. As for `CCOC(=O)CC1C(=O)NCCN1C(=O)COc1ccc(Br)cc1C` (stereo not given), the figure is -0.4%; as for `COc1ccc(-c2noc(CSc3ccc(C)cc3)n2)cc1`, 2.24%; as for `CCOC(=O)CSC1=C(C#N)C(c2ccco2)C(C(=O)OCc2ccccc2)=C(C)N1` (stereo not given), 17.6% (active). As for `Cc1ccccc1C(=O)Nc1ccc(N2CCCCCC2)cc1`, the figure is 1.43%. As for `COc1ccc(CCNC(=O)CCn2c(=O)c3ccccc3n(CC(=O)NCC3CCCO3)c2=O)cc1OC` (stereo not given), the figure is 4.36%; as for `CCc1nnc(NC(=O)CCC(=O)NCc2ccccc2OC)s1`, 1.08%.

Consider `CCN(CC)S(=O)(=O)c1ccc(N(C)Cc2ccc(C(F)(F)F)cc2)nc1`, for which the inhibition was 11.1% (active). As for `O=S(=O)(c1ccc2c(c1)OCCO2)N1CCc2ccccc21`, the figure is 2.45%; as for `CC(/C=N/NC(=O)c1ccncc1)=C\c1ccco1`, 1.91%; as for `CCN(C(=O)CSc1nc2ccccc2n1CC)C1CCS(=O)(=O)C1` (stereo not given), 0.65%.

Take `O=C(NCc1ccccc1)C1=C[C@@H](c2ccc(C(F)(F)F)cc2)C[C@@H](OCc2ccc(CO)cc2)O1`: the inhibition is 12.2% (active). Then `CCOC(=O)C(NC(C)=O)C(=O)Nc1ccc(OC)cc1` (stereo not given), with 1.23%; and `CC(=O)c1ccc(N2CCN(C(=O)c3ccc4nc[nH]c4c3)CC2)cc1`, with 2.3%; and `Cc1cc(C)n2nc(SCC(N)=O)nc2n1`, with -0.25%. Then `COc1ccc(CCNC(=O)CC2SC(=Nc3cc(C)cc(C)c3)NC2=O)cc1OC` (stereo not given), with 1.51%; and `CCc1ccccc1NC(=O)Cc1cn(C)c2ccccc12`, with 1.88%. Then `CCOCCCNC(=O)C(NC(=O)c1ccccc1O)c1ccccc1` (stereo not given), with 0%; and `Cc1ccccc1OC/C(O)=C(\C#N)c1nc2ccccc2[nH]1`, with 10.3% (active); and `O=C(COC(=O)/C=C/c1cn(-c2ccccc2)nc1-c1cccnc1)Nc1ccc(Cl)cc1Cl`, with 2.97%.

With `CCCC(=O)n1nc(NCc2ccc(OC)cc2)nc1NCc1ccc(OC)cc1`, the inhibition was 6.99%. Then `CCOC(=O)C1CCCN(C(=O)COc2ccc(N(C)S(=O)(=O)c3ccc(C)cc3)cc2)C1` (stereo not given), with -0.86%; and `COCCNC(=O)C(OC(=O)c1cccs1)c1ccc(F)cc1` (stereo not given), with 0.51%. Then `Cc1cc(C)cc(NC(=O)CSCc2cnn(-c3ccccc3)c2-n2cccc2)c1`, with 13.3% (active); and `O=C(CCC(=O)OCc1ccc(Cl)cc1)Nc1ccccc1`, with -0.63%. As for `Cc1ccc2[nH]c(C)c(CCNC(=O)NC3CCCCC3)c2c1`, the figure is 1.04%. Take `Cc1c(C(=O)NCCN2C(=O)S/C(=C\c3cccs3)C2=O)cccc1[N+](=O)[O-]`: the inhibition was 2.49%. As for `Cc1ccc(C(=O)c2c(NC(=O)c3ccccc3)sc(C)c2C)cc1`, the figure is 12.9% (active); as for `COc1ccc(OCC(=O)Nc2cc(C)c(Cl)cc2OC)c([N+](=O)[O-])c1`, 1.54%; as for `O=C(Nn1cnc2ccccc2c1=O)c1ccccc1`, 1.22%.

For `COc1ccc(CCNc2cc(C)nc3c(-c4ccc(Cl)cc4)c(C)nn23)cc1OC`, the inhibition was -0.42%. Then `C=C(C)c1cccc(C(C)(C)NC(=O)NCCN(CC)CC)c1`, with 1.45%; and `O=c1oc2ccccc2cc1-c1csc(Nc2ccc(O)cc2)n1`, with 11.1% (active). As for `Cc1cccc(OCCNC(=O)CSc2ccc(C(F)(F)F)cc2[N+](=O)[O-])c1`, the figure is 3.14%. As for `Cc1ccccc1CN1C[C@@H]2C[C@@H](c3ccc4nsnc4c3)N3CCC[C@@]23C1=O`, the figure is 1.56%; as for `COc1ccc(C2=CC(c3cccc(OC)c3)n3nnnc3N2)cc1` (stereo not given), 5.23%. Turning to `COCCNC(=O)NC(=O)COC(=O)C1(c2ccc(Cl)cc2)CC1`, the inhibition was 0.14%.

Take `CCOC(=O)c1c(NC(=O)c2ccc(Br)o2)sc2c1CCCC2`: the inhibition is 3.28%. For `O=C(/C=C/c1ccccc1)c1ccccc1O`, the inhibition is -0.67%. As for `CC(=O)Nc1ccccc1NC(=O)c1cc(C)cc(C)c1`, the figure is 1.49%; as for `Cc1ncoc1C(=O)N1CCCC(C(=O)c2ccc3c4c(cccc24)CC3)C1` (stereo not given), 1.14%. As for `N#Cc1nc(Cc2cccc3ccccc23)oc1NCc1ccc2c(c1)OCO2`, the figure is 11% (active). As for `CCC(C(=O)Nc1ccc(C(C)C)cc1)c1ccccc1` (stereo not given), the figure is 3.4%; as for `COc1ccc2c(CC(=O)Nc3nnc(C4CC4)s3)coc2c1`, 3.72%; as for `CSC1=N/C(=C\c2ccc3c(c2)OCO3)C(=O)S1`, 5.69%. For the compound `NS(=O)(=O)c1ccc(CCNC(=O)c2ccc([N+](=O)[O-])cc2[N+](=O)[O-])cc1`, the inhibition is 0%. Then `Cc1c(C=O)n(C)n(-c2ccccc2)c1=O`, with 2.38%.

For the compound `Cn1c(=O)c(Sc2ccc(Cl)cc2)c(O)c2ccccc21`, the inhibition was 1.1%. As for `C=CCO/N=C(\C)c1c(O)c(C)c(-c2ccccc2)n(-c2ccccc2)c1=O`, the figure is 14.2% (active). For `CN1C(=O)/C(=C\c2cc(Br)cs2)c2ccccc21`, the inhibition is 8.8% (active). `CNC(=O)c1[nH]cnc1C(=O)N[C@@H](CC(C)C)C(=O)OC(C)(C)C`: the inhibition was 0.13%. Then `CC(=O)c1cc(-c2ccccc2)n(CC(=O)NC2CCCCC2)c1C`, with 1.07%; and `Cn1nnnc1-c1cc(Cl)cc(Cl)c1`, with -0.86%; and `COc1cccc(NS(=O)(=O)c2ccc3[nH]cc(C(=O)NCCCOC(C)C)c(=O)c3c2)c1`, with 9.49% (active). In the case of `COc1ccc2c(c1)CCc1c(C(=O)N3CCc4ccccc4C3)noc1-2`, the inhibition was 12.2% (active). Then `CCOC(=O)C(C)n1nc(-c2ccccc2)c2ccccc2c1=O` (stereo not given), with 0.13%; and `O=C(NCCc1ccc(F)cc1)c1n[nH]c2ccccc12`, with -0.97%; and `S=C1Nc2cc(Cl)ccc2Sc2ccccc21`, with 0%.

As to `Cc1cc(C)c(C#N)c(SCC(=O)NN2CC(=O)N(c3ccccc3F)CC2=O)n1`, the inhibition is 1.88%.

Consider `CCOCCCNCc1cc(Br)ccc1OCC`, for which the inhibition was 1.92%. As for `O=C1/C(=C/c2ccc3c(c2)OCO3)CCC/C1=C\c1ccc2c(c1)OCO2`, the figure is 11.6% (active); as for `COc1ccc(CCNC(=O)C(=O)NCc2ccccc2C)cc1OC`, 0.77%. Take `COc1ccc(-c2[nH]ncc2CN(C)Cc2cc(C)[nH]n2)c(F)c1`: the inhibition was 0.37%. `CCNC(=S)N(CCc1c(C)[nH]c2ccc(C)cc12)Cc1ccco1`: the inhibition is 9.53% (active). As for `Cc1ccc(OC(=O)c2cc3ccccc3o2)cc1`, the figure is 0.41%; as for `CCOc1ccc(/C=N/Nc2nncc(-c3ccccc3)n2)cc1OC`, -0.12%. As for `CC12CN(NC(=O)c3ccc(Cl)cc3)C3(C#N)CC1CCC23C` (stereo not given), the figure is -0.13%. As for `O=C(NC(=S)Nc1ccc(NC(=O)c2cccs2)cc1)c1ccc([N+](=O)[O-])cc1`, the figure is 2.93%.

With `Cc1ccc(Cl)cc1NC(=O)COC(=O)CC(C)(C)C`, the inhibition was -1.53%.

`CCC1CCCCN1CCCNC(=O)c1cc2c(Cl)nc3ccccc3c2s1` (stereo not given): the inhibition is 1.99%.

For `CCC(C(=O)OCC(=O)Nc1ccccc1-c1ccccc1)c1ccccc1` (stereo not given), the inhibition is 6.39%. With `O=C(Nc1ccn(Cc2ccccc2)n1)c1cccc(F)c1`, the inhibition is 0%. As for `COc1ccc(/C(C)=N/Nc2cc(C(F)(F)F)ccc2Cl)c(OC)c1`, the figure is 13.5% (active); as for `CCOC(=O)C/C(C)=N\Nc1ccc([N+](=O)[O-])cc1[N+](=O)[O-]`, 0%; as for `Cc1ccc(N(C(=O)C(F)(F)F)C(C(=O)NC2CCCCC2)c2ccncc2)cc1C` (stereo not given), 4.82%. As for `CC(C)Nc1nnc(SCC(=O)/C=C2\N(C)c3ccccc3C2(C)C)s1`, the inhibition was 10.6% (active).
